Among the data in PubChem BioAssay are outcome, inhibition and potentiation values, retold here.

For part of these data: Potency and affinity values are given separately. Active and inactive are the calls of the source.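 The calls were made as follows, unless noted: active = membrane potential signal rise above negative control mean plus 3 SD in both duplicates, also active in the earlier TRPC4 screen; inactive = the rest.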

Assay [1] deals with TRPC4 beta (transient receptor potential cation channel C4), mouse. In words: TRPC4 cation channel opening, retest – cell-based, Fluo4 calcium, HEK293 TRPC4beta/mu-opioid, duplicates, 10 µM, confirmation (AID 2426;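 active = fluorescence ratio normalized to control raised more than 50% in primary screen plus both repeat runs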). The following applies: Fluo4 calcium fluorescence, at 10 µM; hits give high values.
In assay [2] the test system is transient receptor potential cation channel C4 beta (TRPC4), mouse. As to the kind of experiment: TRPC4 cation channel opening, second retest – cell-based, second round, Fluo4, HEK293 TRPC4beta/mu-opioid, 1 µM, confirmation (AID 2461;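 active = primary screen active and over 50% activation in each of two duplicate runs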). Particulars: Fluo4 calcium fluorescence, at 1 µM; hits give high values.
For assay [3], the system named is TRPC4 (transient receptor potential cation channel C4 beta), mouse. In words: potentiation of DAMGO EC20 TRPC4 response – cell-based, second round, Fluo-4, HEK293 TRPC4beta/mu-opioid, 1 µM, confirmation (AID 2554;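 active = primary screen hit whose fluorescence ratio, in both repeats, exceeds the weak agonist control mean by 3 SD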). The following applies: DAMGO EC20, Fluo-4 calcium flux, at 1 µM; hits give high values.
Assay [4] relates to TRPC4 beta (transient receptor potential cation channel C4), mouse. In words: potentiation of DAMGO EC20 TRPC4 response – cell-based, Fluo-4, HEK293 TRPC4beta/mu-opioid, confirmation (AID 2555;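 active = primary screen hit whose calcium fluorescence ratio, in both repeats, exceeds the weak agonist control mean by 3 SD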). The following applies: DAMGO EC20, Fluo-4 calcium flux, at 10 µM; hits give high values.
The target of assay [5] is Short transient receptor potential channel 4 (Mus musculus) (UniProt Q9QUQ5). In words: blockers of DAMGO-evoked TRPC4 calcium flux – cell-based, Fluo4, HEK293 TRPC4beta/mu-opioid, confirmation (AID 2636;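 active = calcium signal cut by more than 3 SD below the full-agonist control yet still positive, in both repeats and the earlier primary screen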). The following applies: at 10 µM; hits give high values.
Assay [6] has the same target. As to the kind of experiment: blockers of DAMGO-evoked TRPC4 calcium flux – cell-based, second round, Fluo4, HEK293 TRPC4beta/mu-opioid, 1 µM, confirmation (AID 2637;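 active = calcium signal ratio cut to more than 3 SD under the fully stimulated control mean yet still positive, in both repeats and the primary screen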;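 as to inhibition: percent of integrated ratio relative to wells lacking test compound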). Particulars: at 1 µM; hits give high values.
Assay [7] has the same target. As to the kind of experiment: calcium entry via TRPC4 opening agents – cell-based, HEK293 TRPC4/mu-opioid, Fluo-4 calcium, dose response (AID 434937;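 active = primary screen activator hit with a dose response curve and TRPC4 channel activation at any tested dose; inactive = no activation, no dose response, or not a primary hit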).
Assay [8] shares this target. In words: potentiation of DAMGO-evoked TRPC4 calcium signal – cell-based, HEK293 TRPC4/mu-opioid, Fluo-4 calcium, EC20 DAMGO, dose response (AID 434941;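 active = earlier screen potentiator hit that boosts the TRPC4 ion channel at some dose, with a dose response; inactive = no potentiation, no dose response, or not a prior hit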;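 also: calcium entry triggered by an EC20 dose of DAMGO at the co-expressed mu-opioid receptor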).
The target in assay [9] is Short transient receptor potential channel 6 (Mus musculus) (UniProt Q61143). In words: TRPC6 blockade by TRPC4 inhibitor hits – cell-based, HEK293, membrane potential dye, duplicate, selectivity assay for TRPC4 inhibitor project, confirmation (AID 434948;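 active = active in primary screen and both duplicates, each dropping signal beyond three positive-control SD with fluorescence still positive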). Particulars: HEK293 TRPC6, membrane potential dye fluorescence, at 10 µM, stimulated with maximal-effect acetylcholine; hits give high values.

For assay [10] the target is unchanged. As to the kind of experiment: TRPC6 opening by TRPC4 activator hits – cell-based, HEK293, membrane potential dye, duplicate, selectivity assay for TRPC4 activator project, confirmation (AID 434950). The following applies: HEK293 TRPC6, membrane potential fluorescence, at 10 µM; activation: hits give high values; outcome: activation.
Assay [11] shares this target. In words: positive modulators of mouse TRPC6 channel – HEK293 cells, membrane potential dye, duplicate, selectivity assay for TRPC4 potentiator project, confirmation (AID 434952;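 active = compound raising the membrane signal above positive-control mean plus 3 SD in both repeats, and a primary screen hit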). Particulars: HEK293 TRPC6, membrane potential dye fluorescence, at 10 µM, maximal acetylcholine added after compound; hits give high values.
Assay [12] has as its target Short transient receptor potential channel 4 (Mus musculus) (UniProt Q9QUQ5). As to the kind of experiment: calcium flux activators in TRPC4/5HT1a cells, counter-screen for TRPC4 activator project, cell-based, second counter screen, HEK293 TRPC4/5HT1a, Fluo-4 (AID 434977;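 active = calcium signal rise above buffer-control mean plus 5 SD in both duplicates, and also a hit in the primary screen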). Particulars: Fluo-4 calcium flux, at 10 µM; hits give high values.
Assay [13] is described as follows: serotonin-gated TRPC4 signal block – cell-based, second counter screen, HEK293 TRPC4/5HT1a, Fluo-4, counter-screen for TRPC4 inhibitor project, confirmation (AID 434978;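 active = primary screen active whose calcium signal fell more than 3 SD beyond the full-serotonin control mean in both duplicate plates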;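 as to outcome: serotonin given first at submaximal then at maximal dose after compound preincubation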). The following applies: Fluo-4 calcium flux, at 10 µM, serotonin added to trigger calcium flux; hits give high values.
The subject of assay [14] is TRPC4 (mouse), co-expressed with 5HT1a in HEK293. In words: enhancement of serotonin-evoked TRPC4 response – cell-based, second counter screen, HEK293 TRPC4/5HT1a, Fluo-4, counter-screen for TRPC4 potentiator project, confirmation (AID 434979;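 active = signal rise over 3 SD above mean of control wells given weak agonist, in both repeats and first screen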). Particulars: Fluo-4 calcium flux, at 10 µM, serotonin added at its EC20 dose; hits give high values.
Assay [15] can be described thus: nonspecific calcium rise without TRPC4 – cell-based, HEK293 mu-opioid receptor line, counter-screen for TRPC4 activator project, confirmation (AID 449723;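 active = hit in primary screen, with calcium signal over 5 SD above buffer well mean in both duplicates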;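 also: counter screen cells carry the mu-opioid receptor alone and lack TRPC4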). Particulars: HEK293 mu-opioid cells, Fluo-4 calcium fluorescence, at 10 µM; hits give high values.
Assay [16] in a line: nonspecific potentiation of DAMGO calcium response – cell-based, HEK293 mu-opioid receptor line, counter-screen for TRPC4 allosteric potentiator project, confirmation (AID 449724;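 active = calcium signal rise more than 3 SD above the low-dose agonist control mean, in both duplicate plates and the primary screen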;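 also: HEK293 cells carrying mu-opioid receptor only with no TRPC4 channel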). The following applies: HEK293 mu-opioid receptor cells, Fluo-4 calcium flux, at 10 µM, compound added before EC20 DAMGO stimulus; hits give high values.

Chain of Short transient receptor potential channel 4 (Mus musculus) (Q9QUQ5 whole entry, looked up): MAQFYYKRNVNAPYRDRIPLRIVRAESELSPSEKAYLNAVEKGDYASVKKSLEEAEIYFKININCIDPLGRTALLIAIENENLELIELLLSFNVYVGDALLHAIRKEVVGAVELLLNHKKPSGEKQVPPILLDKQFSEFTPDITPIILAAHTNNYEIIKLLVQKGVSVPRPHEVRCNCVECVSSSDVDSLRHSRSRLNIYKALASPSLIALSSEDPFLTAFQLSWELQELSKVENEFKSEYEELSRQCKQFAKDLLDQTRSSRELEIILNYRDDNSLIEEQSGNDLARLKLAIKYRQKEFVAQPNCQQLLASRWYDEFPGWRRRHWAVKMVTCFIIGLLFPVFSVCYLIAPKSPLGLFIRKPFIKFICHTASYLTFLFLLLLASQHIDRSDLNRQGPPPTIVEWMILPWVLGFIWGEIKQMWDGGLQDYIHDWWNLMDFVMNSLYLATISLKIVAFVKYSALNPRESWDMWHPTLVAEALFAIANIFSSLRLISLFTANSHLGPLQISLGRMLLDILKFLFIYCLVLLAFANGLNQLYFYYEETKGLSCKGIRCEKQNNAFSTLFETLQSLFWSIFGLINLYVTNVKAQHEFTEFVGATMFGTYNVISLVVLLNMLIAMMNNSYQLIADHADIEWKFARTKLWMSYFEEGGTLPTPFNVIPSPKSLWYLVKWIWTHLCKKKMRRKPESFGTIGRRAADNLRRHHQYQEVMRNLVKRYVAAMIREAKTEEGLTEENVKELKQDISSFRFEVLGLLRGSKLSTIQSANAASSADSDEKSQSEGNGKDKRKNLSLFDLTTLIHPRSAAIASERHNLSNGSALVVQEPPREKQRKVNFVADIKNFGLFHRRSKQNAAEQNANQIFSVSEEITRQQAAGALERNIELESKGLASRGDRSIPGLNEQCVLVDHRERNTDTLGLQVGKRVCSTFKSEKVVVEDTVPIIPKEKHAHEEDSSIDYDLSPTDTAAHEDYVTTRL
Chain of Short transient receptor potential channel 6 (Mus musculus) (Q61143 whole entry, looked up): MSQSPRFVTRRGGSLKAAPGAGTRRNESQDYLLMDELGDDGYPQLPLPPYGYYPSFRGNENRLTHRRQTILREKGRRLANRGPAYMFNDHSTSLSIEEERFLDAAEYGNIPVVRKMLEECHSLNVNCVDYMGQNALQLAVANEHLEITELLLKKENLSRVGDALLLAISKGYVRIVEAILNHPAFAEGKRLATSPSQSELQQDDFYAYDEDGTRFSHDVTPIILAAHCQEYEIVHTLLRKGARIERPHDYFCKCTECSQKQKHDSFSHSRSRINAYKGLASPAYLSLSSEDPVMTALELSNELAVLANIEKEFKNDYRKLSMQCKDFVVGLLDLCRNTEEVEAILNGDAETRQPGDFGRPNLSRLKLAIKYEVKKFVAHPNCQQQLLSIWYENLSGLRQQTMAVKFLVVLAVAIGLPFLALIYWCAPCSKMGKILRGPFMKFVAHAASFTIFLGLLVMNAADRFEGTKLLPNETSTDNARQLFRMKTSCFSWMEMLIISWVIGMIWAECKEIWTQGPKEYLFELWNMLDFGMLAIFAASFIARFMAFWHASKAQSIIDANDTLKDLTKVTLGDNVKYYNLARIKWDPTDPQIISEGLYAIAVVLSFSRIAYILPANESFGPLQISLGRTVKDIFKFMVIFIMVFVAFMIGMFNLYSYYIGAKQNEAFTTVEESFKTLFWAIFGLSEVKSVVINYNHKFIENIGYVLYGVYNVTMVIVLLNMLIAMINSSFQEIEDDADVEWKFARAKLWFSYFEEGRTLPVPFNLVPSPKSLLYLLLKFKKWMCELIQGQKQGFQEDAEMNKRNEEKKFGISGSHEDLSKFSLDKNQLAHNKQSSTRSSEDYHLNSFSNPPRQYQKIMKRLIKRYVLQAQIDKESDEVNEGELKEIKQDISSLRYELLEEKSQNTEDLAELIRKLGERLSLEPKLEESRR

With `Cc1ccc(NC(=O)CNc2ccccc2CN(C)C2CCCCC2)cc1`, the result in [1], in assay [2], in assay [3], in assay [4], in assay [6] and in [7] was inactive. Also, the result in assay [8], in assay [9], in [10], in assay [11], in assay [12] and in [14] was inactive. The outcome in assay [15] and in [16] was inactive. Further, the inhibition in [5] was 76% (active); in [13], 33.5% (active).

Regarding `Clc1ccc(-c2csc3ncnc(NCCN4CCOCC4)c23)cc1`, the result in assay [1], in [2], in assay [3], in [4], in assay [7] and in assay [8] was inactive. In addition, the call in assay [9], in [10], in assay [11], in assay [12], in assay [14] and in assay [15] was inactive. The result in assay [16] was inactive. Besides, the inhibition in assay [5] was 79% (active); in assay [6], 50% (active); in assay [13], 38% (active).

On to `CN(C)C(CNC(=O)CCc1nc2ccccc2s1)c1ccccc1` (stereo not given), for which the outcome in assay [1], in [2], in [3], in assay [4], in [7] and in assay [8] was inactive. Further, the compound was called inactive in assay [9], in [10], in assay [11], in [12], in assay [13] and in [14]. Further, the result in assay [15] and in assay [16] was inactive. Besides, the figures for the inhibition in [5] and in assay [6] were 96% (active) and 86% (active), respectively.

As to `CC12CC3(C)CC(C)(C1)CC(NC(=O)N1CCCC1)(C2)C3`, the result in assay [1], in assay [2], in assay [3], in [4], in assay [6] and in assay [7] was inactive. Besides, the outcome in [8], in assay [9], in assay [10], in assay [11], in assay [12] and in assay [13] was inactive. Moreover, the result in assay [14], in assay [15] and in assay [16] was inactive. Moreover, the inhibition in [5] is 76% (active).

As to `CC(NCCC(Cc1ccccc1)c1ccco1)c1ccccc1` (stereo not given), the result in assay [1], in [2], in [3], in assay [4], in assay [6] and in [7] was inactive. The outcome in [8], in assay [10], in [11], in assay [12], in assay [14] and in assay [15] was inactive. The result in [16] was inactive. The inhibition was 97% (active) in assay [5], 39% (active) in assay [9] and 28.4% (active) in [13].

`COCCn1c(SCc2ccc(F)cc2)nc2ccccc2c1=O`: the result in assay [1], in assay [2], in assay [3], in assay [4], in assay [6] and in [7] was inactive. The outcome in assay [8], in assay [9], in assay [10], in assay [11], in [12] and in assay [14] was inactive. Moreover, the outcome in assay [15] and in assay [16] was inactive. The values for the inhibition in assay [5] and in assay [13] were 96% (active) and 21.6% (active), respectively.

Regarding `CCCCc1nc2ccccc2c(N)c1CCC` (tested in a mixture with another compound), the outcome in assay [1], in assay [2], in assay [3], in assay [4], in assay [7] and in assay [8] was inactive. In addition, the compound was called inactive in assay [10], in assay [11], in assay [12], in assay [14], in assay [15] and in [16]. Moreover, the inhibition is 96% (active) in assay [5], 69% (active) in assay [6], 18% (active) in assay [9] and 32.6% (active) in assay [13].

In the case of `Nc1cc(C(F)(F)F)ccc1Nc1ccccc1`, the result in [1], in assay [2], in [3], in assay [4], in [6] and in [7] was inactive. The outcome in [8], in assay [9], in assay [10], in [11], in [12] and in assay [14] was inactive. Further, the outcome in [15] and in assay [16] was inactive. Also, the inhibition in assay [5] is 90% (active); in assay [13], 27.6% (active).

On to `CC(C)CCN1CCN(Cc2ccsc2)CC1CCO` (stereo not given), for which the result in [1], in assay [2], in assay [3], in assay [4], in assay [7] and in assay [8] was inactive. In addition, the compound was classed as inactive in assay [9], in assay [10], in assay [11], in assay [12], in [14] and in assay [15]. In assay [16], the outcome was inactive. In addition, the inhibition was 90% (active) in assay [5], 45% (active) in [6] and 33.8% (active) in assay [13].

`CCCCn1c(NC(=O)c2ccccc2)nc2ccccc21`: the outcome in assay [1], in assay [2], in [3], in [5], in [6] and in assay [7] was inactive. Besides, the outcome in assay [8], in [9], in assay [10], in assay [11], in assay [12] and in [13] was inactive. Besides, the result in assay [14], in assay [15] and in assay [16] was inactive. Further, in assay [4], the potentiation was 20% (active).

As for `Cc1ccc(C)c(S(=O)(=O)/N=C2\C=C(NS(=O)(=O)c3ccccc3)C(=O)c3ccccc32)c1`, the outcome in assay [1], in assay [2], in assay [3], in [4], in assay [6] and in assay [7] was inactive. In addition, the outcome in [8], in assay [10], in assay [11], in [12], in assay [13] and in [14] was inactive. The result in assay [15] and in assay [16] was inactive. The inhibition in assay [5] is 92% (active); in assay [9], 33% (active).

Take `CCOCc1cn(CC(=O)c2ccc(Cl)cc2)c(C)nc1=N`: the outcome in assay [1], in [2], in assay [3], in assay [4], in assay [7] and in [8] was inactive. Further, the compound was called inactive in assay [9], in assay [10], in assay [11], in [12], in assay [14] and in assay [15]. Moreover, in assay [16], the outcome was inactive. The inhibition in assay [5] is 97% (active); in assay [6], 72% (active); in assay [13] it was 13% (active).

For the compound `Cc1ccc(O)c(CNc2nc3ccccc3[nH]2)c1`, the outcome in assay [1], in [2], in assay [3], in assay [4], in [7] and in assay [8] was inactive. The outcome in assay [9], in assay [10], in assay [11], in [12], in [14] and in assay [15] was inactive. Besides, in assay [16], the outcome was inactive. Also, the inhibition was 96% (active) in [5], 76% (active) in [6] and 24.5% (active) in assay [13].

As for `Cc1ccc(-n2cccn2)c(CN2CCCC(C(=O)c3ccc4c(c3)OCO4)C2)c1` (stereo not given), the result in assay [1], in assay [2], in [3], in assay [4], in assay [6] and in assay [7] was inactive. Further, the result in assay [8], in assay [10], in assay [11], in assay [12], in assay [14] and in assay [15] was inactive. Moreover, the result in assay [16] was inactive. Further, the inhibition in assay [5] is 53% (active); in assay [9] it was 28% (active); in assay [13], 38% (active).

For `OCc1ccccc1CNCc1ccccc1`, the result in assay [1], in assay [2], in assay [3], in [4], in [7] and in assay [8] was inactive. Moreover, the outcome in assay [9], in assay [10], in assay [11], in [12], in [14] and in assay [15] was inactive. The outcome in assay [16] was inactive. Further, the values for the inhibition in [5], in assay [6] and in assay [13] were 95% (active), 52% (active) and 18.7% (active), respectively.
